Measurements reported in article PMC4336329 (PLoS ONE, 2015).
Screen size: about 310,000 compounds; about 14,000 (4.5%) showed an effect of 50% or more. Effects have a minus sign here. The full list was thinned out, with strong results kept by preference.

Molecular target: human ether-à-go-go-related gene (hERG) potassium channel (human, UniProt Q12809)
Test: primary screen, population patch clamp on CHO cells stably expressing hERG; higher = less effect of the substance
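Further: peak tail current of the secondary pulse compared with the same well before compound.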

Chain of human ether-à-go-go-related gene (hERG) potassium channel (Q12809 whole entry, looked up): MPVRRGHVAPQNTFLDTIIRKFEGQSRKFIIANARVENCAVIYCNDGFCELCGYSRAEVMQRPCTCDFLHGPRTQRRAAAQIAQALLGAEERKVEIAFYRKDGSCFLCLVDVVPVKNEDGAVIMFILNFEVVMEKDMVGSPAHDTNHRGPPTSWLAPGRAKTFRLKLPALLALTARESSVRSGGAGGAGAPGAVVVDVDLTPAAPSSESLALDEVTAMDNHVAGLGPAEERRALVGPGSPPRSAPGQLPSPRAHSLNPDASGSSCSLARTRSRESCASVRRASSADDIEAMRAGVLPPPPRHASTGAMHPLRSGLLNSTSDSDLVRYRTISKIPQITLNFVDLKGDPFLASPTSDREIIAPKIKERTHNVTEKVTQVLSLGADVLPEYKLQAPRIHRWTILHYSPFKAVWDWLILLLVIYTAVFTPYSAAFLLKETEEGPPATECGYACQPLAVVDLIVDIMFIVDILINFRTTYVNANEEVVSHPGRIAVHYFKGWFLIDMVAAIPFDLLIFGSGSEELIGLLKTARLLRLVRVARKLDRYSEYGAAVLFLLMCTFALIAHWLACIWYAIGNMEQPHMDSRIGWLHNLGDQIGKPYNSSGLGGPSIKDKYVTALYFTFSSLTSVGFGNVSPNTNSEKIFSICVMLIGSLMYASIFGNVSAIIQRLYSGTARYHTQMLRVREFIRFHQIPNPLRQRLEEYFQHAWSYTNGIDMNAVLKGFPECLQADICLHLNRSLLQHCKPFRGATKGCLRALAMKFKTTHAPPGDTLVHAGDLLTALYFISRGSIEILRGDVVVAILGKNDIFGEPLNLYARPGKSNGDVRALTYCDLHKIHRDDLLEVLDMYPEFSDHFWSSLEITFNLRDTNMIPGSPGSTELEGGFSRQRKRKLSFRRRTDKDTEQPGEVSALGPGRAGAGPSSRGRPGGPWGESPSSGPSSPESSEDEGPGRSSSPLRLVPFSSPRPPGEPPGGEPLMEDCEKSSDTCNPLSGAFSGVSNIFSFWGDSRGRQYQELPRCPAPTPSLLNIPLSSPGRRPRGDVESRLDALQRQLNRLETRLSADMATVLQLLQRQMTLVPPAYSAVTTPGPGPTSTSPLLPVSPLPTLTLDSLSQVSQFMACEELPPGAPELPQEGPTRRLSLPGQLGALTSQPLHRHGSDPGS

| SMILES | hERG current change (%, negative = inhibition) at 10uM [%] |
| --- | --- |
| N/C(=N\OC(=O)COc1ccc2ccccc2c1Br)c1cccnc1 | 12.9 |
| CC(=O)Nc1cccc(N/C(N)=N/c2nc(C)cc(C)n2)c1 | 4.87 |
| CCN(CC)c1ccc(NC(=O)CN2CCN(c3nc(C)cc(C)n3)CC2)cc1 | -21.7 |
| CN(CCc1ccccn1)C(=O)CCC1CCCN(C(=O)NC2CCCCC2)C1 (stereo not drawn) | 17.4 |
| CC(C(Sc1ccccc1N)c1ccccc1)[N+](=O)[O-] (stereo not drawn) | 7.82 |
| c1csc(CNc2nc(-c3cccs3)nc3ccccc23)c1 | -6.81 |
| CS(=O)(=O)N(CC(=O)N1CCN(Cc2ccccc2)CC1)c1ccc(F)cc1 | -3.35 |
| O=C(/C=C/c1ccc2ccccc2n1)N1CCN(S(=O)(=O)c2ccccc2F)CC1 | -15.9 |
| CC(C)Oc1cccc(C(=O)C2CCCN(Cc3ccc4nonc4c3)C2)c1 (stereo not drawn) | -1.53 |
| Cc1oc(-c2cccc(C(F)(F)F)c2)nc1CN1CCN(c2ccccn2)CC1 | -52.5 |
| CC(C)CC(=O)CN1C(=O)C2(OCCO2)c2ccccc21 | 13.2 |
| CCOC(=O)CSc1nc2c(sc3ccccc32)c(=O)n1CCCN1CCOCC1 | -65.9 |
| O=C(NCCCN1CCCCCC1)c1ccc(N2CCCC2=O)cc1 | 16.4 |
| COCCCn1c(=NC(C)=O)c(C#N)cc2c(=O)n3cccc(C)c3nc21 | -49.7 |
| CCOC(=O)c1nnn2c1nc(N1CCOCC1)c1ccccc12 | -20.4 |
| COc1ccc2c(c1)C(C)=CC(C)(C)N2C(=O)Nc1ccccc1 | -14.9 |
| Cc1cc(C)c2cc(CN(CCO)C(=O)NC3CCCCC3)c(=O)[nH]c2c1 | -3.62 |
| COC(=NC1CCCC1)C(O)c1c[nH]c2ccccc12 (stereo not drawn) | -1.61 |
| CCCCn1cnc2c(oc3nc4c(cc32)CCCC4)c1=O | -55.5 |
| COC(=O)N/N=C/c1ccc(-c2cccc(Cl)c2)o1 | -3.5 |
| CCOC(=O)Nc1sc2c(c1C(N)=O)CCC(C)C2 (stereo not drawn) | 16.4 |
| CN(C)CCn1c(=O)n(-c2cccc(Cl)c2)c(=O)c2c3c(sc21)CCCCC3 | -20.7 |
| Cc1cc(NC(=O)C2CCCCC2)nc2c1c(=O)oc1ccccc12 | 3.61 |
| CCN(Cc1cccc(OC)c1)CC1CCCN(CCc2cccc(OC)c2)C1 (stereo not drawn) | -47.3 |
| CCn1cc(C(=O)NCCCN2CCCC(C)C2)c(=O)c2cc(S(=O)(=O)N(C)C3CCCCC3)ccc21 (stereo not drawn) | -80.1 |
| CC(=O)c1cnc(N(C)C)s1 | 10 |
| Cc1ccc(C(=O)N2CCC(C(=O)c3c(C)cc(C)cc3C)CC2)cc1 | -38.5 |
